From PubChem BioAssay (EPA / NIEHS) come the findings set out here.

Active and inactive are the calls of the source. Rule for the calls: active = hit-call score of the fitted dose curve at least 0.9, where 1 is the maximum; inactive = score below 0.9.

One may read the AC50 as the concentration at which the activity in the assay is half-maximal.

What all share (settings): mRNA level, 48 h; actives raise or lower the signal
Read-out in assay [1]: Tumor necrosis factor receptor superfamily member 6 (Homo sapiens) (UniProt P25445)
The assay is described as follows: LTEA_HepaRG_FAS: Life Technologies and Expression Analysis (LTEA) Assay for Fas cell surface death receptor (FAS) using HepaRG (AID 2283447). An outline of the steps: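 Differentiated HepaRG cells in serum-free induction medium were exposed 48 h to 8 half-log concentrations up to 100 uM in 0.5% DMSO, in duplicate. FAS mRNA was measured by qRT-PCR normalised to ACTB, GAPDH and POLR2A; bidirectional fit versus DMSO.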

Read-out in assay [2]: Fatty acid synthase (Homo sapiens) (UniProt P49327)
Nature of the assay: LTEA_HepaRG_FASN: Life Technologies and Expression Analysis (LTEA) Assay for Fatty Acid Synthase (FASN) using HepaRG (AID 2283448). An outline of the steps: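 Differentiated human HepaRG cells were exposed for 48 h in serum-free induction medium to eight half-log concentrations up to 100 uM in 0.5% DMSO, in duplicate. FASN mRNA was quantified by TaqMan qRT-PCR, normalized to ACTB/GAPDH/POLR2A, and fitted bidirectionally against DMSO.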

Read-out in assay [3]: Cyclin D2 (CCND2), CCND2 (gene 894)
The assay is described as follows: LTEA_HepaRG_CCND2: Life Technologies and Expression Analysis (LTEA) Assay for Cyclin D2 (CCND2) using HepaRG (AID 2283449).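 Note: CCND2 transcript measured by TaqMan qRT-PCR and normalised to three housekeeping genes.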 A digest of the protocol: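 Chemicals in 0.5% DMSO, eight half-log concentrations from 100 uM top, were applied in duplicate for 48 h to human HepaRG cells in serum-free induction medium. CCND2 mRNA by TaqMan qRT-PCR, normalised to ACTB/GAPDH/POLR2A; bidirectional fit versus DMSO.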

Read-out in assay [4]: Cyclin Dependent Kinase Inhibitor 1A (CDKN1A), CDKN1A (gene 1026)
The assay is described as follows: LTEA_HepaRG_CDKN1A: Life Technologies and Expression Analysis (LTEA) Assay for Cyclin Dependent Kinase Inhibitor 1A (CDKN1A) using HepaRG (AID 2283450). An outline of the steps: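 Differentiated human HepaRG cells, pre-cultured 48 h, were exposed in duplicate for 48 h in serum-free induction medium to eight half-log concentrations up to 100 uM (0.5% DMSO). CDKN1A mRNA was measured by qRT-PCR, normalized to ACTB/GAPDH/POLR2A, bidirectionally fitted versus DMSO.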

Read-out in assay [5]: Cyclin D1 (CCND1), CCND1 (gene 595)
Nature of the assay: LTEA_HepaRG_CCND1: Life Technologies and Expression Analysis (LTEA) Assay for Cyclin D1 (CCND1) using HepaRG (AID 2283451).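 For AC50: TaqMan qRT-PCR transcript level normalised to ACTB GAPDH and POLR2A housekeeping genes.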 A digest of the protocol:
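Differentiated human HepaRG cells in serum-free induction medium were exposed 48 h to eight half-log concentrations up to 100 uM in 0.5% DMSO; mRNA quantified by TaqMan qRT-PCR, normalized to ACTB, GAPDH, POLR2A, fitted bidirectionally versus DMSO.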

Read-out in assay [6]: catalase (CAT), CAT (gene 847)
Nature of the assay: LTEA_HepaRG_CAT: Life Technologies and Expression Analysis (LTEA) Assay for catalase (CAT) using HepaRG (AID 2283452). A digest of the protocol:
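HepaRG cells in serum-free induction medium, 0.5% DMSO vehicle, exposed 48 h in duplicate over 8 half-log concentrations from 100 uM. CAT mRNA measured by qRT-PCR, normalized to ACTB, GAPDH, POLR2A; bidirectional fit versus DMSO.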

Read-out in assay [7]: flavin-containing dimethylaniline monooxygenases 3 (FMO3), FMO3 (gene 2328)
Nature of the assay: LTEA_HepaRG_FMO3: Life Technologies and Expression Analysis (LTEA) Assay for flavin-containing dimethylaniline monooxygenases 3 (FMO3) using HepaRG (AID 2283453). A digest of the protocol: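 HepaRG, 48 h exposure, 8-pt half-log series from 100 uM, 0.5% DMSO vehicle, duplicates; FMO3 transcript by Fluidigm TaqMan qRT-PCR, housekeeping-normalized; gain/loss fit vs DMSO.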

Read-out in assay [8]: Cytochrome P450 (CYP1A1), CYP1A1 (gene 1543)
Nature of the assay: LTEA_HepaRG_CYP1A1: Life Technologies and Expression Analysis (LTEA) Assay for Cytochrome P450 (CYP1A1) using HepaRG (AID 2283454). A digest of the protocol: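 Differentiated HepaRG cells in serum-free induction medium were exposed in duplicate for 48 h to eight half-log concentrations up to 100 uM in 0.5% DMSO. CYP1A1 mRNA was quantified by TaqMan qRT-PCR, normalized to ACTB, GAPDH and POLR2A.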

Read-out in assay [9]: CFLAR gene, CFLAR (gene 8837)
The assay is described as follows: LTEA_HepaRG_CFLAR: Life Technologies and Expression Analysis (LTEA) Assay for CFLAR gene using HepaRG (AID 2283455). An outline of the steps: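 Differentiated HepaRG cells in serum-free induction medium were exposed 48 h in duplicate to eight half-log concentrations up to 100 uM in 0.5% DMSO; mRNA measured by TaqMan qRT-PCR, normalized to ACTB, GAPDH, POLR2A; bidirectional fitting versus DMSO.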

Read-out in assay [10]: Forkhead box O1 (FOXO1), FOXO1 (gene 2308)
Nature of the assay: LTEA_HepaRG_FOXO1: Life Technologies and Expression Analysis (LTEA) Assay for Forkhead box O1 (FOXO1) using HepaRG (AID 2283456). A digest of the protocol:
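Differentiated HepaRG cells, in serum-free induction medium with 0.5% DMSO, exposed 48 h in duplicate to 8-point half-log series from 100 uM. FOXO1 mRNA measured by TaqMan qRT-PCR, normalized to ACTB, GAPDH, POLR2A; bidirectional fit versus DMSO.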

Read-out in assay [11]: growth arrest and DNA damage 45 (GADD45A), GADD45A (gene 1647)
Nature of the assay: LTEA_HepaRG_GADD45A: Life Technologies and Expression Analysis (LTEA) Assay for growth arrest and DNA damage 45 (GADD45A) using HepaRG (AID 2283458). A digest of the protocol: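 Differentiated HepaRG cells were exposed in duplicate for 48 h in serum-free induction medium to 8-point half-log concentrations up to 100 uM in 0.5% DMSO. GADD45A mRNA was measured by TaqMan qRT-PCR, normalized to ACTB, GAPDH and POLR2A, with bidirectional fitting versus DMSO.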

Read-out in assay [12]: Forkhead box O3 (FOXO3), FOXO3 (gene 2309)
The assay is described as follows: LTEA_HepaRG_FOXO3: Life Technologies and Expression Analysis (LTEA) Assay for Forkhead box O3 (FOXO3) using HepaRG (AID 2283459). A digest of the protocol: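 Differentiated human HepaRG cells, 48 h post-plating, exposed in duplicate for 48 h in serum-free induction medium; 8-point half-log series from 100 uM in 0.5% DMSO. FOXO3 mRNA by TaqMan qRT-PCR, normalized to ACTB/GAPDH/POLR2A; bidirectional fit versus DMSO.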

Read-out in assay [13]: ABC Transporter (ABCB1), ABCB1 (gene 5243)
Nature of the assay: LTEA_HepaRG_ABCB1: Life Technologies and Expression Analysis (LTEA) Assay for ABC Transporter (ABCB1) using HepaRG (AID 2283460). A digest of the protocol: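 HepaRG cells exposed in duplicate for 48 h in serum-free induction medium to eight half-log concentrations up to 100 uM in 0.5% DMSO. ABCB1 mRNA quantified by qRT-PCR, normalised to ACTB, GAPDH and POLR2A; fitted bidirectionally versus DMSO.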

Read-out in assay [14]: growth arrest and DNA damage 45 (GADD45B), GADD45B (gene 4616)
The assay is described as follows: LTEA_HepaRG_GADD45B: Life Technologies and Expression Analysis (LTEA) Assay for growth arrest and DNA damage 45 (GADD45B) using HepaRG (AID 2283461). A digest of the protocol: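 Differentiated HepaRG cells, plated 48 h then switched to serum-free induction medium, were exposed 48 h in duplicate to eight half-log concentrations from 100 uM in 0.5% DMSO; mRNA quantified by qRT-PCR, normalized to ACTB/GAPDH/POLR2A, bidirectional fit versus DMSO.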

Read-out in assay [15]: ABC Transporter (ABCC3), ABCC3 (gene 8714)
The assay is described as follows: LTEA_HepaRG_ABCC3: Life Technologies and Expression Analysis (LTEA) Assay for ABC Transporter (ABCC3) using HepaRG (AID 2283462). An outline of the steps:
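HepaRG cells in serum-free induction medium were exposed for 48 h in duplicate to 8-point half-log concentrations topping at 100 uM in 0.5% DMSO. ABCC3 mRNA was measured by qRT-PCR normalized to ACTB, GAPDH and POLR2A, with bidirectional fitting versus DMSO.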

Read-out in assay [16]: ABC Transporter (ABCB11), ABCB11 (gene 8647)
The assay is described as follows: LTEA_HepaRG_ABCB11: Life Technologies and Expression Analysis (LTEA) Assay for ABC Transporter (ABCB11) using HepaRG (AID 2283463). A digest of the protocol: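 Differentiated human HepaRG cells in serum-free induction medium, dosed in duplicate for 48 h. Eight-point half-log series from 100 uM in 0.5% DMSO; ABCB11 mRNA by qRT-PCR, normalized to ACTB, GAPDH, POLR2A, fitted bidirectionally versus DMSO.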

Read-out in assay [17]: ABC Transporter (ABCC2), ABCC2 (gene 1244)
The assay is described as follows: LTEA_HepaRG_ABCC2: Life Technologies and Expression Analysis (LTEA) Assay for ABC Transporter (ABCC2) using HepaRG (AID 2283464). A digest of the protocol:
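HepaRG cells were plated 48 h, switched to serum-free induction medium, then exposed in duplicate for 48 h to 8 concentrations (top 100 uM, half-log steps, 0.5% DMSO). ABCC2 mRNA was measured by qRT-PCR normalized to ACTB/GAPDH/POLR2A; bidirectional fitting versus DMSO.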

Read-out in assay [18]: Broad substrate specificity ATP-binding cassette transporter ABCG2 (Homo sapiens) (UniProt Q9UNQ0)
The assay is described as follows: LTEA_HepaRG_ABCG2: Life Technologies and Expression Analysis (LTEA) Assay for ABC Transporter (ABCG2) using HepaRG (AID 2283465). An outline of the steps: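 Differentiated HepaRG cells were exposed for 48 h in serum-free induction medium to 8 half-log concentrations, top 100 uM, in 0.5% DMSO. ABCG2 mRNA was measured by qRT-PCR, normalized to ACTB, GAPDH and POLR2A, with bidirectional fitting versus DMSO.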

Fatty acid synthase (Homo sapiens), sequence (P49327 whole entry, looked up): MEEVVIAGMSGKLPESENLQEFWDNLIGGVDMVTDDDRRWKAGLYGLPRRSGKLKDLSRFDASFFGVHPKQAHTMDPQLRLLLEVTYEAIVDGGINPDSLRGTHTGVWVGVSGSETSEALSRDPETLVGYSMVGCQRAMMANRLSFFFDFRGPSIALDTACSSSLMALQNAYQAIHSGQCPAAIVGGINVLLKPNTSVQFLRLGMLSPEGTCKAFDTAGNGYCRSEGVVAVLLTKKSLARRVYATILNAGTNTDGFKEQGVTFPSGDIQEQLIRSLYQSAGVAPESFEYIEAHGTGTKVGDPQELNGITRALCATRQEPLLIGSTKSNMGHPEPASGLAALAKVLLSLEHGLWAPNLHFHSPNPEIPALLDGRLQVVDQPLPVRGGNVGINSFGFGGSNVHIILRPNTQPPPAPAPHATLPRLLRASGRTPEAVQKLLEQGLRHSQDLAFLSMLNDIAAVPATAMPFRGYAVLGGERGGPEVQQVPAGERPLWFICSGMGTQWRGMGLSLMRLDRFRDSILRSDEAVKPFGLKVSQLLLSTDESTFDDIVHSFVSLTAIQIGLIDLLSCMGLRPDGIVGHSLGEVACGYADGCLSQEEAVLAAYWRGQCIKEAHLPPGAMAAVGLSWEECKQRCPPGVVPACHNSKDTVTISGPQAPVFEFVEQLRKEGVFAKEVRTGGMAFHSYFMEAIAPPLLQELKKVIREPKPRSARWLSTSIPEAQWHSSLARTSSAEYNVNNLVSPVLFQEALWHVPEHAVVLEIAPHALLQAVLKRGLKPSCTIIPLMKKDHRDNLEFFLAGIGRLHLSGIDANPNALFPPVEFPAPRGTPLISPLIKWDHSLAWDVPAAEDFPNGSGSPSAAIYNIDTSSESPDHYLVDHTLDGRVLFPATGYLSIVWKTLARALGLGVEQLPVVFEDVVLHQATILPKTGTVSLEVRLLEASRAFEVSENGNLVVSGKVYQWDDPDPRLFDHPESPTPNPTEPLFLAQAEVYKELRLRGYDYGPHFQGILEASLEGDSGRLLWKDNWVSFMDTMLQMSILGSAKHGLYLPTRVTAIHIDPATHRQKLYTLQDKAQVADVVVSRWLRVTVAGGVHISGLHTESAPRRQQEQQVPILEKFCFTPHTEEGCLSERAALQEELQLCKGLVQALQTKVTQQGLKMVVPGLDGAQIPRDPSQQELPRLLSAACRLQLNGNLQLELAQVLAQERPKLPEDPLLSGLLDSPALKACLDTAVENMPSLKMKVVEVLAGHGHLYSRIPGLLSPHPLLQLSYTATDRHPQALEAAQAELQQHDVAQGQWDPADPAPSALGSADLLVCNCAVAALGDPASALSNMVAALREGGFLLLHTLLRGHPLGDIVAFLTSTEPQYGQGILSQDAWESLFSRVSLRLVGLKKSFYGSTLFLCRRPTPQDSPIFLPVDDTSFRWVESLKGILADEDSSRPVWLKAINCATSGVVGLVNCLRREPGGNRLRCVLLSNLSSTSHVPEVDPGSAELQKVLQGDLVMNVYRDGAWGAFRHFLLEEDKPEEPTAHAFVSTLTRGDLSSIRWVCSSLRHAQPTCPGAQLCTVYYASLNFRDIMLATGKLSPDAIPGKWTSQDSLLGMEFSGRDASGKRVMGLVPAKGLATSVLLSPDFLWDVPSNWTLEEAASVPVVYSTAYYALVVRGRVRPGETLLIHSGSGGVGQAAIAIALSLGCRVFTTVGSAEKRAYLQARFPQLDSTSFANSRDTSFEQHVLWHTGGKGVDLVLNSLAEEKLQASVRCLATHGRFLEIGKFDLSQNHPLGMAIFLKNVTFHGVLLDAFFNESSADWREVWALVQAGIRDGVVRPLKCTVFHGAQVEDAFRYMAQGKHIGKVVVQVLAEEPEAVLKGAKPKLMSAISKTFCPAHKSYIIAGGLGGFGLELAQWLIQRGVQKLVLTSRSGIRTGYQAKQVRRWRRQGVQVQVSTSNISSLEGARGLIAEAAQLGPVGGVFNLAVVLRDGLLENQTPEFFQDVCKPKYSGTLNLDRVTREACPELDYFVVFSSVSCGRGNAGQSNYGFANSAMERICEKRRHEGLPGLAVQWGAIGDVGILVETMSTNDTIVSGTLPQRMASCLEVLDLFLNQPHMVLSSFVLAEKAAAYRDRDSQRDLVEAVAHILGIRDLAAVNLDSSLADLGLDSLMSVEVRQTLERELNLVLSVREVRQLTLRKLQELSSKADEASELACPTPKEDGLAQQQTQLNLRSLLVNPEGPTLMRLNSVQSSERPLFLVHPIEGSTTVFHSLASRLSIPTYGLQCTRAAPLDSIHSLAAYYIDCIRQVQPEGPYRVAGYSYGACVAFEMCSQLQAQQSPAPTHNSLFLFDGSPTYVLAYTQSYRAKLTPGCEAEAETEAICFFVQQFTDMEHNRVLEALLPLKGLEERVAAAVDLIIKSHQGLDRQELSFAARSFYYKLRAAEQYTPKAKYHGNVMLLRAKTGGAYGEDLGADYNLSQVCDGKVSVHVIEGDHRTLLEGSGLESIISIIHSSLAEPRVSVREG
Broad substrate specificity ATP-binding cassette transporter ABCG2 (Homo sapiens), sequence (Q9UNQ0 whole entry, looked up): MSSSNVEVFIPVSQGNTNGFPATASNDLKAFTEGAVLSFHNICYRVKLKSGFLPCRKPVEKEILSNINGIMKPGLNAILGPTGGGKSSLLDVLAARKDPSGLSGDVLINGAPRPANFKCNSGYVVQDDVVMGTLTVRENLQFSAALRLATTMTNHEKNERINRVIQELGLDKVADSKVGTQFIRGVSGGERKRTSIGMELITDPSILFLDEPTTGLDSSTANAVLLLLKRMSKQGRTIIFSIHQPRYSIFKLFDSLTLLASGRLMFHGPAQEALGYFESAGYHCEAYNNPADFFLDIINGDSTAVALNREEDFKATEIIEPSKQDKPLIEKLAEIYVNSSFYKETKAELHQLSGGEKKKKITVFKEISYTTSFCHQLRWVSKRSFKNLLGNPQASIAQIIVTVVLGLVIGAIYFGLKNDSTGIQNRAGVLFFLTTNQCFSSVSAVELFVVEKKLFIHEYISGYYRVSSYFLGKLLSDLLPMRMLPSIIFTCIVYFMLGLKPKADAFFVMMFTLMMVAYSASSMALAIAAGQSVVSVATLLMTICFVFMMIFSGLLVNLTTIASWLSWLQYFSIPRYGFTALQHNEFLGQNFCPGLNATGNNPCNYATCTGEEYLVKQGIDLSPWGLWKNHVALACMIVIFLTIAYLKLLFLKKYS

Regarding `CC(=NC#N)N(C)Cc1ccc(Cl)nc1`, the outcome in assay [1], in [2], in assay [3], in assay [4], in [5] and in assay [6] was inactive. Also, the result in [7], in [9], in assay [10], in assay [11], in assay [12] and in assay [13] was inactive. For the same molecule, the molecule was called inactive in assay [14], in assay [15], in [16], in assay [17] and in assay [18]. Moreover, the AC50 in [8] was 50 µM (active).
For the molecule `S=C1NCCN1`, the molecule was classed as inactive in assay [1], in [2], in assay [3], in assay [4], in assay [5] and in assay [6]. Moreover, the molecule was classed as inactive in [7], in [8], in assay [9], in assay [10], in [11] and in assay [12]. Also, the molecule was called inactive in [13], in assay [14], in [15], in assay [16], in [17] and in assay [18].
Turning to `CCOC(=O)CC(SP(=O)(OC)OC)C(=O)OCC` (configuration not stated), the molecule was called inactive in [2], in assay [3], in assay [4], in assay [5], in assay [6] and in assay [7]. The molecule was called inactive in [9], in assay [10], in [11], in assay [12], in assay [13] and in [14]. For the same molecule, the call in [15], in [17] and in assay [18] was inactive. For the same molecule, the AC50 in assay [8] is 30.8 µM (active); in [16], 22.7 µM (active).
As for `CCC(=NOC/C=C/Cl)C1=C(O)CC(C2CCOCC2)CC1=O` (configuration not stated), the call in [2], in assay [4], in assay [6], in assay [7], in assay [9] and in assay [10] was inactive. Besides, the outcome in assay [11], in assay [12], in assay [13], in [14], in [15] and in assay [16] was inactive. Also, the molecule was called inactive in [17] and in [18]. Besides, the AC50 in assay [5] was 0.414 µM (active); in [8], 50 µM (active).
As to `CC1=NNC(=O)N(/N=C/c2cccnc2)C1`, the outcome in assay [1], in assay [3], in assay [4], in assay [5], in assay [6] and in [7] was inactive. In addition, the molecule was called inactive in [9], in assay [10], in [11], in assay [12], in assay [13] and in [14]. For the same molecule, the result in assay [15], in assay [16], in assay [17] and in [18] was inactive. Further, the AC50 was 13.4 µM (active) in [2] and 27.5 µM (active) in [8].
